# Experimental data: the supplement of paper PMC7366291
# Structures can show the parent of a compound that is named as a salt. ± gives the standard deviation of the averaged measurements.
# Test system: Danio rerio Tg(wt1b:EGFP) embryo, pronephros
# Assay: glomerular width (mean of left and right), fold change vs DMSO control; higher = wider glomerulus
# Conditions: 25 µM; exposure: 24-48 hpf
# Procedure, shortened: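 Dechorionated Tg(wt1b:EGFP) zebrafish embryos were treated with 25 μM compound in 0.5% DMSO, in HEPES-buffered E3 with 0.003% PTU, from 24 to 48 hpf at 28.5°C. On maximum projections of dorsal pronephros images, 16 hand-placed reference points in Fiji gave distances and angles, and values more than 2 SD from the feature mean were left out. Results are fold changes over the mean of same-day DMSO-treated embryos.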
row,SMILES,glomerular width
1,CC(C)(C)NC[C@H](O)COc1cccc2c1CCCC2=O [(-) -Levobunolol hydrochloride],1.07 ± 0.0039
2,C#C[C@]1(O)CC[C@H]2[C@@H]3CCC4=CC(=O)CC[C@@H]4[C@H]3CC[C@@]21C [Norethindrone],0.934 ± 0.068
3,C[N+]1(CCCCC[N+]2(C)CCCC2)CCCC1 [Pentolinium bitartrate],1.0393 ± 0.0007
4,CO[C@@H]1[C@@H](OC(N)=O)[C@@H](O)[C@H](Oc2ccc3c(O)c(NC(=O)c4ccc(O)c(CC=C(C)C)c4)c(=O)oc3c2C)OC1(C)C [Novobiocin sodium salt],1.06 ± 0.038
5,C[C@@H](O[C@H]1OCCN(Cc2n[nH]c(=O)[nH]2)[C@H]1c1ccc(F)cc1)c1cc(C(F)(F)F)cc(C(F)(F)F)c1 [Aprepitant],1.09 ± 0.076
6,O=C(OCC(O)CO)c1ccccc1Nc1ccnc2cc(Cl)ccc12 (configuration not stated) [Glafenine hydrochloride],1.02 ± 0.04
7,CC(C)NC[C@H](O)COc1ccc(CC(N)=O)cc1 [(S)-(-)-Atenolol],0.918 ± 0.067
8,NS(=O)(=O)c1cc(C(=O)O)c(NCc2ccco2)cc1Cl [Furosemide],0.959 ± 0.097
9,N=C(N)NCc1cccc(I)c1 [Iobenguane sulfate],1.02 ± 0.015
10,O=C(c1ccccc1)c1ccc2n1CCC2C(=O)O (configuration not stated) [Ketorolac tromethamine],1.15 ± 0.013
11,Cc1ncc([N+](=O)[O-])n1CC(C)O (configuration not stated) [Secnidazole],0.9842 ± 0.0045
12,CC1(C)S[C@@H]2[C@H](NC(=O)Cc3ccccc3)C(=O)N2[C@H]1C(=O)O [Benzylpenicillin sodium],1.02 ± 0.014
